About 83,000 compounds went through this panel and 20% of them were active in at least one assay; those are over-represented in the sample as a whole.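 Plates (96-well) were seeded with cells, treated with compound at one concentration, and incubated for 48 hours before percent growth was determined.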 Calls of active or inactive are those of the source. The calls were made as follows: active = growth percent below 10; inactive = the rest.
Columns and labels:
Assay in all cases: NCI-60 one-dose screen, 48 h (100 = growth as untreated, 0 = no growth, -100 = all killed)
Settings in all cases: 10 µM unless noted
NCI-H23 lung = test system: NCI-H23 lung
NCI-H226 lung = test system: NCI-H226 lung
NCI-H322M lung = test system: NCI-H322M lung
HOP-62 NSCLC = test system: HOP-62 NSCLC
NCI-H460 lung = test system: NCI-H460 lung
HOP-92 NSCLC = test system: HOP-92 NSCLC
NCI-H522 lung = test system: NCI-H522 lung
A549/ATCC NSCLC = test system: A549/ATCC NSCLC
786-0 renal = test system: 786-0 renal
COLO 205 colon = test system: COLO 205 colon

Measured: growth

N#C/C(=N\Nc1ccccc1)C(=O)Nc1cc(-c2ccccc2)nn1-c1ccccc1
active: NCI-H23 lung 6.94% | NCI-H322M lung 8.62% | NCI-H460 lung 6.6% | HOP-92 NSCLC -18.6%
inactive: NCI-H226 lung 25.6% | HOP-62 NSCLC 52.8% | NCI-H522 lung 15.4% | A549/ATCC NSCLC 30.4% | 786-0 renal 50.5% | COLO 205 colon 48.4%

COc1cc2cc(Oc3ccc(NC(=O)Nc4ccc(Cl)c(Cl)c4)cc3)c(C)nc2cc1OCCN1CCCCC1
inactive: NCI-H23 lung 107% | NCI-H226 lung 77.7% | NCI-H322M lung 104% | HOP-62 NSCLC 107% | NCI-H460 lung 102% | HOP-92 NSCLC 75.1% | NCI-H522 lung 102% | A549/ATCC NSCLC 86.9% | COLO 205 colon 112%
active: 786-0 renal -70%

N#Cc1c(-c2ccc(F)cc2)cc(-c2cccc(Cl)c2)[nH]c1=O
inactive: NCI-H23 lung 62.8% | NCI-H226 lung 54.1% | NCI-H322M lung 75.2% | HOP-62 NSCLC 28% | NCI-H460 lung 86.8% | HOP-92 NSCLC 29.7% | NCI-H522 lung 57.9% | A549/ATCC NSCLC 46.3% | 786-0 renal 42.1% | COLO 205 colon 116%

CCOC(=O)/C=C1\S/C(=N\Nc2cc(=O)[nH]c3ccc(OC)cc23)N(c2ccccc2)C1=O
inactive: NCI-H23 lung 94% | NCI-H226 lung 93.2% | NCI-H322M lung 101% | HOP-62 NSCLC 97.5% | NCI-H460 lung 110% | HOP-92 NSCLC 89.7% | NCI-H522 lung 83.3% | A549/ATCC NSCLC 104% | 786-0 renal 94.4% | COLO 205 colon 95.7%

COc1ccc(-c2nc(SCCC(C)C)nc(N/N=C(/C)c3ccc(N)cc3)c2C#N)cc1
inactive: NCI-H23 lung 92.9% | NCI-H226 lung 88.9% | NCI-H322M lung 86% | HOP-62 NSCLC 89.9% | NCI-H460 lung 101% | HOP-92 NSCLC 96.8% | NCI-H522 lung 90.6% | A549/ATCC NSCLC 98.4% | 786-0 renal 97.9% | COLO 205 colon 109%

CCNc1nc(-c2ccc(Cl)c(OC)c2)c(-c2ccnc(NCCNS(=O)(=O)c3ccc(Cl)cc3)n2)s1
active: HOP-92 NSCLC -2.89% | NCI-H522 lung -25.5% | 786-0 renal 6.16%
inactive: NCI-H23 lung 26.2% | NCI-H226 lung 20.8% | NCI-H322M lung 44.9% | HOP-62 NSCLC 21.5% | NCI-H460 lung 17.1% | A549/ATCC NSCLC 27.6% | COLO 205 colon 26.2%

CC(C)(C)c1ccc(C(=O)Nc2sc3c(c2C#N)CCC(=O)C3)cc1
active: NCI-H23 lung 5.23% | NCI-H460 lung 1.59% | HOP-92 NSCLC -25% | NCI-H522 lung -22.9% | COLO 205 colon -61.8%
inactive: NCI-H226 lung 15.4% | NCI-H322M lung 86.6% | HOP-62 NSCLC 49.7% | A549/ATCC NSCLC 14.4% | 786-0 renal 17.6%

COC(=O)c1ccc(-n2cc(CCCOS(=O)(=O)c3ccc(F)cc3)nn2)cc1
inactive: NCI-H23 lung 98.1% | NCI-H226 lung 97.9% | NCI-H322M lung 102% | HOP-62 NSCLC 106% | NCI-H460 lung 102% | HOP-92 NSCLC 100% | NCI-H522 lung 93.7% | A549/ATCC NSCLC 97% | 786-0 renal 97.1% | COLO 205 colon 107%

COc1cc(CNC(=O)CCCC/C=C/C(C)C)ccc1OCc1cn(-c2cccc([N+](=O)[O-])c2)nn1
inactive: NCI-H23 lung 88% | NCI-H226 lung 90.9% | NCI-H322M lung 94.1% | HOP-62 NSCLC 97.4% | NCI-H460 lung 91.8% | HOP-92 NSCLC 70.4% | NCI-H522 lung 82.6% | A549/ATCC NSCLC 92% | 786-0 renal 73.4% | COLO 205 colon 107%

Cc1ccccc1NC(=O)Cn1cc(CN2CCN(c3ccnc4cc(Cl)ccc34)CC2)nn1
inactive: NCI-H23 lung 99.2% | NCI-H226 lung 90.9% | NCI-H322M lung 103% | HOP-62 NSCLC 90.7% | NCI-H460 lung 98.6% | HOP-92 NSCLC 68.5% | NCI-H522 lung 102% | A549/ATCC NSCLC 106% | 786-0 renal 104% | COLO 205 colon 99%

O=C(/C=C/c1ccc([N+](=O)[O-])cc1)c1cccc(Nc2nc(Nc3ccccc3)nc(Nc3ccccc3)n2)c1
inactive: NCI-H23 lung 60.9% | NCI-H226 lung 82.6% | NCI-H322M lung 75.9% | HOP-62 NSCLC 69.2% | NCI-H460 lung 81.1% | NCI-H522 lung 78.7% | A549/ATCC NSCLC 72.7% | 786-0 renal 70.5% | COLO 205 colon 65.1%
active: HOP-92 NSCLC -2.76%

Cn1cc(-c2ccc3c(Nc4cccc(NC(=O)Nc5cccc(F)c5)c4)ncnc3c2)cn1
inactive: NCI-H23 lung 47.1% | NCI-H226 lung 67.8% | NCI-H322M lung 40.7% | HOP-62 NSCLC 42.8% | NCI-H460 lung 29.1% | HOP-92 NSCLC 53.6% | NCI-H522 lung 26.5% | A549/ATCC NSCLC 28.7% | 786-0 renal 18.1%
active: COLO 205 colon 4.23%

COc1cc(-c2ccc(-c3ccc(C(=N)N)s3)s2)cc(OC)c1OC
active: 786-0 renal 9.32% | COLO 205 colon -61.8%
inactive: NCI-H23 lung 71.5% | NCI-H226 lung 89.4% | NCI-H322M lung 69.1% | HOP-62 NSCLC 69.9% | NCI-H460 lung 17.3% | HOP-92 NSCLC 33.6% | NCI-H522 lung 61.5% | A549/ATCC NSCLC 32.8%

O=C(CN1C(=O)NC2NC(=O)NC21)N/N=C/c1cccc([N+](=O)[O-])c1 (stereo not given)
inactive: NCI-H23 lung 104% | NCI-H226 lung 94% | NCI-H322M lung 108% | HOP-62 NSCLC 107% | NCI-H460 lung 107% | HOP-92 NSCLC 123% | NCI-H522 lung 97.3% | A549/ATCC NSCLC 112% | 786-0 renal 106% | COLO 205 colon 122%

CC(C)=CCC[C@](C)(O)C1CC[C@]2(C)[C@@H]1CC[C@@H]1[C@@]3(C)CC/C(=N\OCCC#N)C(C)(C)[C@@H]3CC[C@]12C (stereo not given in full)
inactive: NCI-H23 lung 72.5% | NCI-H226 lung 68% | NCI-H322M lung 98.8% | HOP-62 NSCLC 89.5% | NCI-H460 lung 79.6% | HOP-92 NSCLC 105% | NCI-H522 lung 68.7% | A549/ATCC NSCLC 76.2% | 786-0 renal 86.2% | COLO 205 colon 83.9%

COc1cc(C(=O)/C=C/c2c(-c3cccs3)nc3sc(C)cn23)cc(OC)c1OC
active: NCI-H23 lung 6.64% | HOP-62 NSCLC -8.11% | NCI-H460 lung -30.6% | HOP-92 NSCLC -2.76% | NCI-H522 lung -2.1% | 786-0 renal 7.58% | COLO 205 colon 2.63%
inactive: NCI-H226 lung 33.1% | NCI-H322M lung 13.3% | A549/ATCC NSCLC 10.6%

COc1ccc(C2=NN(C=O)C(c3ccc(Oc4nc5c(c(=O)n(C)c(=O)n5C)n4C)c(OC)c3)C2)cc1 (stereo not given)
inactive: NCI-H23 lung 80.7% | NCI-H226 lung 82.4% | NCI-H322M lung 76.6% | HOP-62 NSCLC 87% | NCI-H460 lung 99% | HOP-92 NSCLC 95.2% | NCI-H522 lung 92.9% | A549/ATCC NSCLC 56.6% | 786-0 renal 103% | COLO 205 colon 91.5%

C=C(C)[C@@H]1CCC[C@]2(C(=O)OC)CC[C@]3(C)[C@@H](CC[C@@H]4[C@@]5(C)CCCNC(C)(C)[C@@H]5CC[C@]43C)[C@@H]12
inactive: NCI-H23 lung 96% | NCI-H226 lung 84.4% | NCI-H322M lung 79.6% | HOP-62 NSCLC 85.5% | NCI-H460 lung 94.4% | HOP-92 NSCLC 70.7% | NCI-H522 lung 91.8% | A549/ATCC NSCLC 91.9% | 786-0 renal 90.1% | COLO 205 colon 76.1%

CCN(CC)CCOc1ccc(/C(=C(\C)Cc2ccc(OC)cc2)c2ccc(O)cc2)cc1
inactive: NCI-H23 lung 59.2% | NCI-H226 lung 74.6% | NCI-H322M lung 54.5% | HOP-62 NSCLC 25.8% | A549/ATCC NSCLC 19.4%
active: NCI-H460 lung -36.4% | HOP-92 NSCLC 2.96% | NCI-H522 lung -9.94% | 786-0 renal -37.1% | COLO 205 colon -72.1%

Cc1[nH]c(C(=O)Nc2ccccc2OC2CCNC2)c(Cl)c1Cl (stereo not given)
inactive: NCI-H23 lung 87.1% | NCI-H226 lung 80.6% | NCI-H322M lung 92.1% | HOP-62 NSCLC 78.7% | NCI-H460 lung 72.6% | HOP-92 NSCLC 72.6% | NCI-H522 lung 60.7% | A549/ATCC NSCLC 101% | 786-0 renal 68.9% | COLO 205 colon 83.5%

CC1=C([Se]CC(OC(=O)[C@@H](CO)NC(=O)OC(C)(C)C)C(=O)NCCCCCC(=O)OCc2ccccc2)C(=O)c2ccccc2C1=O (stereo not given in full)
inactive: COLO 205 colon 10.2%
active: NCI-H23 lung -77.8% | NCI-H226 lung -85.4% | NCI-H322M lung -74% | HOP-62 NSCLC -100% | NCI-H460 lung -4.97% | HOP-92 NSCLC -75.3% | NCI-H522 lung -94.6% | A549/ATCC NSCLC -24% | 786-0 renal -97.3%

COC(=O)c1nc(-c2ccc(C)cc2)oc1N1CCOCC1
inactive: NCI-H23 lung 106% | NCI-H226 lung 94% | NCI-H322M lung 105% | HOP-62 NSCLC 98.3% | NCI-H460 lung 100% | HOP-92 NSCLC 102% | NCI-H522 lung 90.7% | A549/ATCC NSCLC 88.4% | 786-0 renal 82.3% | COLO 205 colon 111%

Cc1ccc(S(=O)(=O)N(CCC(=O)O)c2ccccc2)cc1
inactive: NCI-H23 lung 112% | NCI-H226 lung 109% | NCI-H322M lung 122% | HOP-62 NSCLC 96.2% | NCI-H460 lung 112% | HOP-92 NSCLC 102% | NCI-H522 lung 109% | A549/ATCC NSCLC 104% | 786-0 renal 94.3% | COLO 205 colon 132%

COc1ccccc1-c1nc2ccc3[nH]ncc3c2c2c1CCCC2
inactive: NCI-H23 lung 69% | NCI-H226 lung 81.4% | NCI-H322M lung 82.8% | HOP-62 NSCLC 61.2% | NCI-H460 lung 82.5% | HOP-92 NSCLC 70.5% | NCI-H522 lung 55% | A549/ATCC NSCLC 65.2% | 786-0 renal 67.7% | COLO 205 colon 74.7%

C=C(C)[C@@H]1CC[C@]2(C(=O)NC(C)=O)CC[C@]3(C)[C@H](CC[C@@H]4[C@@]5(C)CCCNC(C)(C)[C@@H]5CC[C@]43C)[C@@H]12
inactive: NCI-H23 lung 59.7% | NCI-H226 lung 83.6% | NCI-H322M lung 63.3% | HOP-62 NSCLC 56.4% | HOP-92 NSCLC 56.4% | A549/ATCC NSCLC 26.8% | 786-0 renal 59.4%
active: NCI-H460 lung -84.2% | NCI-H522 lung -46.7% | COLO 205 colon -59%

Cn1ccnc1C(=O)/C=C/c1ccc(CC(=O)Nc2cc(F)c(F)c(F)c2)cc1
inactive: NCI-H226 lung 58.1% | NCI-H322M lung 21.1% | HOP-62 NSCLC 11.8% | HOP-92 NSCLC 69.4% | NCI-H522 lung 12.3% | A549/ATCC NSCLC 28.6% | COLO 205 colon 24%
active: NCI-H23 lung 8.11% | NCI-H460 lung 5.19% | 786-0 renal 6.02%
